From PubChem BioAssay (NCI) come the findings set out here.

Common to all, as to assay: NCI-60 one-dose screen, 48 h (100 = growth as untreated, 0 = no growth, -100 = all killed)
What all share (conditions): 10 µM unless noted

The subject of assay [1] is HCT-15 colon.
The subject of assay [2] is HT29 colon.
In assay [3] the test system is SNB-75 CNS.
For assay [4], the system named is SNB-19 CNS.
In assay [5] the test system is U251 CNS.
The test system of assay [6] is PC-3 prostate.
Assay [7] concerns SK-MEL-5 melanoma.
In assay [8] the test system is UACC-62 melanoma.
Assay [9] has as its system LOX IMVI melanoma.
Assay [10] has as its system SK-MEL-28 melanoma.
The test system of assay [11] is SK-MEL-2 melanoma.
In assay [12] the test system is EKVX NSCLC.
In assay [13] the test system is SN12C renal.
In assay [14] the test system is UO-31 renal.
The test system of assay [15] is TK-10 renal.
For assay [16], the system named is CAKI-1 renal.
The subject of assay [17] is A498 renal.
For assay [18], the system named is CCRF-CEM leukemia.
Assay [19] has as its system MOLT-4 leukemia.
Assay [20] has as its system ACHN renal.

Compounds without any hit were thinned out: in the full panel of roughly 83,000, 20% have a hit.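 Each cell line was grown in a 96-well plate and treated with one concentration of compound for 48 hours. Values below 10 were considered active.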 Unmarked numbers belong to inactive results. The source made the active and inactive calls.

As for `Cc1cc(C)c(C=O)c(C)c1`, the growth in assay [1] is 107%; in assay [2] it was 98.8%; in [3], 83%; in [4] it was 102%; in [5] it was 101%; in assay [6], 79.9%. Also, the growth in assay [7] is 99.8%; in assay [8], 108%; in [9], 96.8%; in assay [10], 110%; in [11], 106%; in assay [12], 101%. The growth in assay [13] is 103%; in assay [14], 86.3%; in assay [15] it was 103%; in assay [16] it was 94.1%; in assay [17] it was 102%; in assay [18], 78.6%. The growth in assay [19] is 85%.
With `CC(N)C(=O)NNc1n[nH]c(=S)n1N` (centres undefined), the growth in assay [1] was 93.9%; in [2], 109%; in [3], 92.8%; in [4], 99.1%; in assay [5] it was 103%; in assay [6], 99.6%. Besides, the growth was 97.5% in assay [7]; 102% in assay [8]; 98.5% in assay [9]; 102% in assay [10]; 105% in assay [11]; 93.9% in [12]. The growth is 102% in [13]; 83% in assay [14]; 108% in [15]; 93.9% in assay [16]; 94.8% in assay [17]; 102% in [18]. In assay [19], the growth is 107%.
Consider `O=C1C(=O)c2c(nc3ncccn23)-c2ccccc21`, for which the growth in [1] was -67.2% (active); in [2], -17.2% (active); in assay [3] it was -92.8% (active); in [4], -88% (active); in [5], -84% (active); in [6], -4.28% (active). In addition, the growth in assay [7] was -99.4% (active); in assay [8], -92.8% (active); in assay [9], -88% (active); in [10], -85.7% (active); in assay [11] it was -58.9% (active); in assay [12], -75.8% (active). Moreover, the growth was -82.3% (active) in [13]; -98.4% (active) in assay [14]; -52.4% (active) in assay [15]; -100% (active) in assay [20]; -95.9% (active) in [17]; -3.54% (active) in assay [18]. Besides, in assay [19], the growth is -46.6% (active).
On to `C1=C2CNCC3=Cc4ccc5ccccc5c4OC23Oc2c1ccc1ccccc21`, for which the growth in assay [1] was 21.7%; in assay [2], 19.1%; in [3] it was 34.5%; in [4], 59.6%; in assay [5], 38.9%; in assay [6], 39.1%. The growth in assay [7] is 35.6%; in [8] it was 25.6%; in assay [9] it was 18.9%; in [10], 46.7%; in assay [11] it was 51.9%; in assay [12] it was 66.4%. For the same compound, the growth in assay [13] was 63.2%; in assay [14] it was 36.3%; in [15], 89.7%; in assay [16] it was 31.1%; in assay [18], 43.3%.
As for `COc1ccc(C2CC(c3cccc(Nc4ccncc4)c3)=NN2c2cc(Cl)cc(Cl)c2)cc1` (centres undefined), the growth was -67.5% (active) in assay [1]; -17.5% (active) in assay [2]; 65.9% in assay [3]; 91% in assay [4]; -34.4% (active) in [5]; 33.8% in assay [6]. The growth in assay [7] is 67.5%; in assay [8], 99.6%; in [9], -52.7% (active); in [10], -49.3% (active); in assay [11], 91.1%; in [12] it was 81.9%. The growth in assay [13] was 70.8%; in assay [14], 53.7%; in [20], 51.7%; in assay [16], 33.3%; in assay [17], 95.7%; in assay [18], 7.35% (active). Also, the growth in assay [19] is -2.82% (active).
With `O=CNc1cc(Cl)cc(Cl)c1`, the growth in assay [1] was 103%; in assay [2], 101%; in [3], 104%; in assay [4] it was 99.7%; in assay [5] it was 102%; in assay [6], 96.1%. For the same compound, the growth in assay [7] is 102%; in assay [8], 96.1%; in assay [9], 108%; in assay [10] it was 103%; in assay [11] it was 100%; in [12], 96.7%. In addition, the growth in assay [13] was 95.9%; in assay [14] it was 90.1%; in assay [15] it was 101%; in [16], 92.3%; in assay [18], 101%; in [19] it was 97.5%.
On to `C(=N\Nc1ncc(-c2cc3cc4c(cc3o2)OCO4)s1)/c1c[nH]c2ccccc12`, for which the growth in [1] was 6.56% (active); in assay [2] it was 23.2%; in [3], -0.264% (active); in assay [4], 3.35% (active); in [5], -10% (active); in assay [6] it was 1.87% (active). In addition, the growth is 5.79% (active) in assay [7]; 1.76% (active) in assay [8]; -94% (active) in assay [9]; 30.9% in assay [10]; 51.3% in assay [11]; 5.32% (active) in [12]. In addition, the growth in [13] was -12.3% (active); in assay [14] it was -96.5% (active); in assay [15], 22.7%; in assay [16], -43.3% (active); in assay [17] it was -3.19% (active); in assay [18] it was 2.87% (active). In [19], the growth is -23.8% (active).
In the case of `CC(=O)CCSc1ccc(OC(C)=O)cc1`, the growth in assay [1] was 101%; in assay [2], 90.1%; in assay [3] it was 86.8%; in assay [4], 97.8%; in assay [5], 95.3%; in assay [6] it was 83.8%. The growth in [7] was 96.1%; in assay [8] it was 93.1%; in assay [9] it was 98.1%; in assay [10], 107%; in [11], 99.5%; in assay [12], 105%. For the same compound, the growth was 101% in assay [13]; 87.3% in assay [14]; 96.3% in assay [15]; 103% in assay [20]; 95.8% in assay [17]; 75.3% in assay [18]. For the same compound, the growth in assay [19] is 94.1%.
